Pf growth 96h = P. falciparum growth inhibition at 96 hours | P. falciparum luciferase reporter growth, 96 h | Potency, µM (series often up to 28.7 µM), without a hit: at the top dose activity change, negative = inhibition, usual class: inhibitors | 6.9% of 320,000 active | AID 504834; further: potency means the concentration at half of the fitted maximal effect; on the % scale 0 is the no-effect control and ±100 the full control effect
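Infected RBCs, 2% Hct / 0.05% parasitemia final; luciferase-reporter P. falciparum; cpd 96 h, 37 C, 5% CO2; luciferase detection reagent; luminescence.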
Shiga toxin inh = inhibitors of Shiga toxin in Vero cells; AID 2315; inhibition, % at 38.7 µM; Vero cells, Shiga toxin protein synthesis inhibition reporter; 9.2% of 290,000 active; in the data active means inhibition mostly above about 28%, no sharp cut-off; inactive means mostly below about 43%; further: 0% is about no effect
CHX counter = counter-screen for Shiga toxin inhibitors: cycloheximide protein synthesis inhibition; cell reporter, cycloheximide protein synthesis inhibition counterscreen; max response, %; 12% of 300,000 active; AID 2314; in the data active means max response mostly above about 13%, no sharp cut-off; inactive means mostly below about 14%; further: read at 38.3 µM for the half of the compounds with a filed dose; 0% is about no effect
Pf growth 48h = inhibits P. falciparum growth in the first generation, 48 h; P. falciparum luciferase growth in erythrocytes, 48 h; Potency, µM (doses to about 28.7 µM), for the others: at the highest dose activity change, negative = inhibition, usual class: inhibitors; 5.9% of 310,000 active; AID 504832; further: potency means the concentration at half of the fitted maximal effect; on the % scale 0 is the no-effect control and ±100 the full control effect
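Compounds are pin-transferred into medium, infected erythrocytes (2% hematocrit, 0.1% parasitemia final) are added, and plates sit one parasite generation at 37 C in 5% CO2. Detection reagent is then added and luminescence measured.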
FBPA Giardia inh = Giardia lamblia aldolase inhibition. A8B2U2. purified Giardia FBPA. Potency, µM (series often up to 59.6 µM), for inactives: at the top dose activity, negative = inhibition, hits mostly inhibitors. 0.71% of 290,000 active. AID 2451; further: potency means the concentration at half of the fitted maximal effect; on the % scale 0 is the no-effect control and ±100 the full control effect; nearly all actives have a fitted effect of over 55% in size
Target sequence (A8B2U2 whole entry, looked up): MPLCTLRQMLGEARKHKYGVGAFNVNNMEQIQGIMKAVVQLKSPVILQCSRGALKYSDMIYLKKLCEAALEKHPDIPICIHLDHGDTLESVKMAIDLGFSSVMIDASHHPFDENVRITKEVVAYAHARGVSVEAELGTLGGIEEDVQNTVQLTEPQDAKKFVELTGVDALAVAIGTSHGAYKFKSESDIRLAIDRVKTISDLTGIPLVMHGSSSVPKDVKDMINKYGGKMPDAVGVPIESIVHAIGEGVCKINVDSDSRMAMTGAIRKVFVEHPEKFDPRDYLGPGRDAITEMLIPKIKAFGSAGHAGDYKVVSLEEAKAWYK
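40 nM FBPA preincubated 10 min at RT with compound (up to 57.5 uM final), then substrate plus GAPDH/TPI/NAD/arsenate coupling and diaphorase/resazurin added. Fluorescence read after 20 min at RT, 525/598 nm.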
NS1 inh = influenza NS1 inhibition | Potency, µM (doses to about 46.1 µM), for inactives: at the top dose activity, positive = more growth | AID 2326 | 0.4% of 270,000 active; calls by dose curve; further: potency means the concentration at half of the fitted maximal effect; actives are rising curves; nearly all actives have a fitted effect of over 50% in size
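Growth recovery, yeast-based: influenza A NS1 expressed in S. cerevisiae causes slow growth, and suppressors are detected by OD600. The parent strain without NS1 is used as positive control.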
* marks the source's active call; other numbers are inactive results; i = inactive; ? = inconclusive; / = no result shown; [ ] = remark or other dose. Only some compounds are listed: those with a hit (about 21% of all), similar ones and a draw of the others. Unless noted, the call rests on the fitted dose curve; in most records, active means well fitted curve in the direction sought with a large enough effect; inconclusive means small, poorly fitted or top-dose-only effect, or another doubt; inactive means no such curve, though single readings can be large; an effect the other way counts as inactive or inconclusive.

SMILES	Pf growth 96h	Shiga toxin inh	CHX counter	Pf growth 48h	FBPA Giardia inh	NS1 inh
Nc1nc(-c2ccccc2)cn1N	?	28	23	5%	-14%	-4%
O=C(NCCNc1ccc2ccccc2c1)c1cccn2c(=O)c3sccc3nc12	1.9µM*	22	-1	?	-22%	/
COCC(=O)N(C)c1nnc(-c2ccccn2)s1	7%[5.75 µM]	57*	41*	100%	-3%	6%
Nc1nc(N)c2nn(-c3ccc(C(=O)O)cc3)nc2n1	/	/	/	/	/	-3%
Cc1ccc2[nH]c(=O)c(CN(Cc3nnnn3C3CCCC3)C3CCCCC3)cc2c1	/	1	-1	1%	0%	-51%
CS(=O)(=O)c1ccc(C(=O)Nc2nc(-c3ccco3)c(-c3ccco3)s2)cc1	-12%	/	/	-4%	/	/
Cc1ccc(N(CC(=O)Nc2ccc(-c3nc4ccc(C)cc4s3)cc2)S(C)(=O)=O)cc1	82%	117*	58*	193%	6%	-3%
Cc1ccc2oc(C(=O)NCC3CCOCC3)c(C)c2c1	10µM*	59*	21	29%	/	-2%
CN(/N=C/c1ccc(O)cc1O)c1ncc(C(F)(F)F)cc1Cl	-2%	44	3	41%	6%	-6%
CCC1=C(OC(=O)N(CC)CC)N2C(=O)OC(=NCCOC)[C@]2(C)[C@H]2C1=CC[C@H]1C(=O)NC(=O)[C@H]12	/	/	/	/	-4%	/
CNC(=O)c1cc(C(=O)c2ccc(C(F)(F)F)cc2F)c[nH]1	117%	21	19*	243%	4%	/
Cc1cc(NC(=O)c2ccno2)no1	1%	11	-1	41%	/	-3%
CN(C)c1ccc(C(CN)c2c[nH]c3ccccc23)cc1 (stereo not given)	?	21	10	9.3µM*	-4%	14%
COC(=O)c1cc2occc2n1Cc1nc(-c2cccc(Cl)c2)oc1C	?	-11	-4	1%	-1%	-2%
Cc1cc(C)c2c(n1)nn1c(NCCCn3ccnc3)cc(C)nc21	?	3	-5	10%	7%	-9%
CN(Cc1ccc(Cl)cc1Cl)C(=O)CNC(=O)c1ccc2c(c1)OCO2	12µM*	/	/	10µM*	/	/
Cc1ccc(NC(=O)Nc2ccc(F)cc2)cc1Cl	?	78*	32*	?	2%	1%
Cc1cc2nc(NCCCO)n(CC(=O)c3cc(C(C)(C)C)c(O)c(C(C)(C)C)c3)c2cc1C	-3%	/	/	?	/	/
Clc1nc(-c2ccccc2)cc(-c2ccccc2)n1	?	17	17*	19%	-1%	-6%
CNCCCN1c2ccccc2CCc2ccccc21	?	-12	-4	?	-9%	1%
CCOC(=O)c1c(NC(=O)C2CCCCC2)sc2c1CCN(C(C)C)C2	13µM*	10	-5	-11%	?	-8%
O=c1ccc(Cc2ccc(Cl)cc2)n[nH]1	27%	-10	-5	6%	4%	2%
Cc1ccccc1CSCCNC(=O)Nc1ccccc1	-8%	24	15*	?	-3%	-46%
COc1ccccc1-n1nnnc1SCC(=O)Nc1ccccc1	-23%	-3	-3	11%	17%	1%
O=C(NC(c1ccc(Cl)cc1)c1cc(Cl)c2cccnc2c1O)c1cccnc1 (stereo not given)	46%	-5	0	1.2µM*	21%	20%
SMILES	Pf growth 96h	Shiga toxin inh	CHX counter	Pf growth 48h	FBPA Giardia inh	NS1 inh
Cc1ccnc(N2C(=O)c3ccccc3C2Nc2ccccc2Cl)c1 (stereo not given)	?	29*	9	?	1%	-123%
CCOc1cc(C#N)c(NC(=O)Cn2nnc3ccccc32)cc1OCC	5.9µM*	-23	-2	6%	2%	9%
CC1=CC2=NC(=O)/C(=C\c3cc(C)n(-c4ccccc4F)c3C)C(=N)N2O1	?	59*	29*	10µM*	-3%	-4%
COc1ccc(OC2C(=O)N(Cc3ccc4c(c3)OCO4)C2c2sccc2C)cc1 (stereo not given)	4.1µM*	-25	-1	?	-2%	4%
O=C(NN1CCOCC1)c1cc(-c2cccc(Cl)c2)nc2ccccc12	25%	-21	-1	1%	2%	-10%
COc1cccc(NC(=O)C(NCCc2ccc(S(N)(=O)=O)cc2)c2ccccc2)c1 (stereo not given)	?	3	-2	-38%	6%	5%
O=[N+]([O-])c1ncccc1Oc1nc(-c2cccnc2)nc2ccccc12	1%	-1	-3	?	?	/
COCCNC(=O)C(=O)Nc1cc2c3c(c1)CCC(=O)N3CCC2	28%	-6	-1	27%	4%	-3%
CC1CCN(S(=O)(=O)c2cn(CC(=O)N3CCN(c4cccc(C(F)(F)F)c4)CC3)cn2)CC1	16%	-4	-8	-1%	/	7%
CSc1ccc(CN2CCCC(N3CCN(c4ccccc4)CC3)C2)cc1 (stereo not given)	9.3µM*	-2	-1	?	1%	-8%
COc1ccc(OC)c(C(=O)c2ccc(C(=O)c3cc(OC)ccc3OC)cc2)c1	/	-17	-7	3%	-7%	4%
CC1(C(=O)N2CCN(Cc3ccccc3Cl)CC2)CC1(Cl)Cl (stereo not given)	?	120*	20*	12%	20%	-11%
COc1ccc(C(=S)N2CCOCC2)cc1OC(=O)c1ccc(C)cc1	2.9µM*	-10	-5	-18%	/	-32%
COC(=O)CNC(=O)COC(=O)/C=C/c1ccc(F)cc1	-20%	-2	-2	23%	5%	/
Cc1cc(C(F)(F)F)nn1CC(=O)NCc1ccco1	1.5µM*	11	-2	17%	1%	7%
Cc1ccccc1Cn1nnc(-c2ccc3c(c2)OCO3)n1	-20%	54*	49*	58%	0%	-30%
COCCn1c(-c2ccccc2Cl)nc2c(c(=O)c3ccccc3n2C)c1=O	?	-14	-3	-19%	0%	0%
COc1ccc(Cn2nnnc2CN(Cc2cc3cc(C)ccc3[nH]c2=O)C2CCCC2)cc1	-16%	-9	-2	?	-26%	-40%
O=C(N/N=C/c1ccccn1)c1cc(-c2ccc(Cl)s2)[nH]n1	?	4	1	-110%	0%	-1%

Bioassay records (PubChem)
